According to ChEMBL document CHEMBL3988442, “University of Dundee, Small-Polar-MMV Screening Library” (2021):
About 13,000 (27%) of roughly 48,000 compounds showed an effect of 50% or more. Some of the results follow.

These compounds were tested on Wolbachia pipientis (assay: Anti-Wolbachia Cell-Based Screen). Conditions: 5 µM.
Format: functional
Set-up: scale not given: in the data most compounds retested in dose-response had high values

Structure (SMILES) | Percent Effect
c1coc(CNCC2Cn3nncc3CO2)c1 (configuration not stated) | 91.63%
CCOC(C)C(=O)Nc1ccc(Sc2nncn2C)c(Cl)c1 (configuration not stated) | -6.719%
CC(=O)c1ccc(OCC(=O)NC(C)CCc2ccco2)cc1 (configuration not stated) | -8.021%
CN(C)C(=O)C1CN(Cc2ccsc2)Cc2ccnn2C1.O=C(O)C(F)(F)F (configuration not stated) | -5.507%
CCC(CC)C(=O)N1CCC2(C1)CN(c1ccccc1)C(=O)CN2C.O=C(O)C(F)(F)F (configuration not stated) | -2.96%
Cc1nnc(SCCC(=O)N(C)Cc2c(F)cccc2Cl)[nH]1 | 13.01%
Cc1ncc2c(n1)CN(Cc1nnc(-c3occc3C)o1)CC2 | 2.201%
CCCN(CCC)S(=O)(=O)NCCc1cc(C)ccc1OC | -23%
CCC(C)(N)c1nc(=O)c(C(C)C)c(C)[nH]1.Cl (configuration not stated) | -21.29%
CCN(CC)CCSc1nnc(N2CCN(c3ccc(F)cc3)CC2)s1 | 10.77%
CCN1CCCC(C)(C(=O)NCCc2nnc(C)[nH]2)C1 (configuration not stated) | 0.7717%
CC(C)(C)OC(=O)CNC(=O)CCc1nnc(-c2ccsc2)o1 | -11.15%
CC1N(C)C(=O)COC12CCN(Cc1nccs1)CC2.O=C(O)C(F)(F)F (configuration not stated) | 126.1%
CC(C)(C)c1n[nH]cc1CNC1CCC(O)CC1 (configuration not stated) | 81.49%
CN(CCc1ccccn1)C1CCCN(Cc2noc(C3CC3)n2)C1 (configuration not stated) | 103.4%
OC(COCc1ccccc1Cl)CN1CC(n2cccn2)C1 (configuration not stated) | -11.39%
O=C(Nc1ccnn1C1CCCC1)c1ccc(NC2CC2)nc1 | -4.734%
CCC[C@H]1CN(Cc2ccc(N(C)C)nc2)C[C@@H]1NS(=O)(=O)CC | 9.48%
Cn1ccc(N2CCCC(NC(=O)c3ccc(Cl)o3)C2=O)n1 (configuration not stated) | -25.47%
Cc1cn(Cc2ccc(F)cc2)nc1N | 105.5%
COc1ccc(CC(=O)N2CCCCC2Cn2cccn2)cc1 (configuration not stated) | 136.1%
CN1CCN(C(=O)C2CC=CC2)c2ccccc21 | -33.89%
COc1ccccc1OCC(=O)NS(=O)(=O)c1ccc(Cl)cc1F | 6.198%
Cc1nnsc1C(=O)N1CCCC(n2nnc3cc(F)ccc32)C1 (configuration not stated) | 86.87%
COCc1noc(C2(c3ccc(Cl)cc3)CCOCC2)n1 | 0.3658%
Cc1nc2cc(C3CCN(Cc4cccc(F)c4F)C3)nn2c(O)c1C.O=C(O)CC(O)(CC(=O)O)C(=O)O (configuration not stated) | -10.9%

Structure (SMILES) | Percent Effect
Cc1cccc(N2CCOCC3(C2)CN(c2ccoc2)C(=O)CO3)n1.O=C(O)C(F)(F)F (configuration not stated) | 101.1%
O=C1CC(C(=O)Nc2nnc(-c3ccccn3)[nH]2)c2ccccc2N1 (configuration not stated) | -11.02%
CC(NC1(CNS(=O)(=O)N(C)C)CCCC1)c1ccccc1 (configuration not stated) | -3.44%
O=C1CCC(=O)N1CCN1CCN(c2cc(F)ccc2F)CC1 | -16.23%
O=C(Nc1ccc(N2CCCCC2)nc1)N1CCc2sccc2C1 | 2.777%
Cc1cc(C)n(CC2CCCN2C(=O)c2cc[nH]n2)n1 (configuration not stated) | 9.629%
COCCNC(=O)CSCc1nc(O)c2cc(C(C)C)sc2n1 | -3.697%
NC(=O)c1cc(C2CCCN(C(=O)CCc3ccccn3)C2)n[nH]1 (configuration not stated) | 94.78%
CC(C)n1c2ccccc2c2c1cc(C(=O)NCCO)n2C(=O)N(C)C | 98.19%
CC1CCCCN1S(=O)(=O)NCCN/C(O)=C1/N=CC=CC1=O (configuration not stated) | -4.587%
Cn1nc(CC(C)(C)C)cc1NC(=O)c1ccc(CNC(N)=O)cc1 | -16.73%
CCc1nc(C)ncc1C(=O)N1CC(C)CN(C)c2ccccc21 (configuration not stated) | -1.529%
N#CCSCC(=O)NCC1CCCCC1 | 102.7%
CCS(=O)(=O)CC(=O)Nc1c(C)cnn1Cc1cc(F)ccc1F | -26.81%
CCOCCn1nc(C)cc1C(=O)N1CC[C@](O)(CC)[C@H](O)C1 | -19.56%
CC1CCCN(S(=O)(=O)NCCCn2ccc3ccccc32)C1 (configuration not stated) | -2.865%
O=C(C1CC1)N1C[C@@H](F)[C@@H](OCc2nc3cc(F)ccc3[nH]2)C1 | -13.75%
CC1CN(C)c2ccccc2CN1C(=O)c1cscn1 (configuration not stated) | -10.99%
O=C(Cn1c(=O)nc2n1C(=O)N(c1ccccc1)C2)Nc1ccccc1 | 2.08%
O=C(O)c1ccnc(-c2ccnc(N3CCC(F)(F)CC3)n2)c1 | -4.386%
Cc1cc(C)n(CC2CCCN2C(=O)c2ccnc(N(C)C)c2)n1 (configuration not stated) | 141.4%
O=C(NCC(O)c1ccccc1C(F)(F)F)c1cccnc1 (configuration not stated) | -5.174%
Cc1ccc(N2CCc3c(CN(C)Cc4ccco4)cncc3C2)nn1.Cl.Cl | 99%
CCOc1ccnc(N2CCN(C(=O)c3cccc(C#N)c3)CC2)n1 | 3.478%
Cc1nc(N(C)C)cc(C2(C)CCNCC2)n1 | 111%
COCCNC(=O)[C@H]1CC[C@@H]2[C@@H](CCN2c2ncc(F)cn2)O1.O=C(O)C(F)(F)F | 0.7223%
